These entries were drawn from the full list.
aSyn 5UTR act: Activators via SNCA 5'UTR binding, MLPCN; activity score, % (tested at 7.5 µM), hits read low; 300,000 compounds, 7.1% hits; alpha-synuclein 5'UTR reporter, activators screen; in the data active means activity score below about -60%
An asterisk follows results filed as active; ! = not active in a repeat.

SMILES	aSyn 5UTR act
COC(=O)c1ccc(N2OC3(C)C=CC2CC3)cc1 (stereo unspecified)	-88*
O=C(NCc1cccs1)c1ccc(N2CCCC2=O)cc1	-106*
Cc1ccc(-n2ncc3c(NCc4ccco4)ncnc32)cc1C	-183*
COc1ccc(N/N=C(/C)c2cnnc(-c3ccccc3)n2)cc1	-70*
COc1ccc(C/C(C)=N/NC(=S)Nc2ccccc2F)cc1	-152*
O=C(N/N=C/c1ccc(F)cc1)c1sccc1OCc1ccc(F)cc1	-94*
Cc1nc(SC(C)C(=O)NCC2CCCO2)c2cc(-c3ccccc3)sc2n1 (stereo unspecified)	-107*
O=C(CSc1ccsc1[N+](=O)[O-])NCc1ccccc1	-104*
Cc1ccc(C(=O)NCC(=O)N2CCCC(C(F)(F)F)C2)s1 (stereo unspecified)	-62*
CCn1c(C(=O)OC)cc2c1ccn2-c1ccc(F)cc1	-157*
C/C(=N\NC(=O)c1cccc(Br)c1)c1ccccn1	108
CC(=O)c1cc(C#N)c(SCC(=O)OC(C)(C)C)nc1C	-116*
Cn1sc(NC(=O)c2ccc(Cl)cc2)nc1=O	-115*
COc1ncccc1-c1nnn(-c2ccc(Cl)nc2)n1	-74*
Cc1cc(C)nc(SCc2ccc(C(=O)N/N=C/c3cccc(O)c3O)cc2)n1	70
CCc1sc(C(=O)Nc2nccs2)cc1C	-123*
CCOc1ccc(NC(=O)c2cnc3scc(C)n3c2=O)cc1	-104*
CN(C)C(=S)Nc1ccc(N2CCOCC2)cc1	-68*
CC1CCc2nc(/C(C#N)=C/c3ccncc3)sc2C1 (stereo unspecified)	-114*
O=C(CSc1nnc(SCc2ccccc2Cl)s1)N/N=C/c1c[nH]c2ccccc12	-94*
Cc1cc2ccccn2c1C(C[N+](=O)[O-])c1ccc(N(C)C)cc1 (stereo unspecified)	-80*
c1ccc2c(COn3nnc4ccccc43)cccc2c1	-223*
COc1cc(C(=O)Nc2ccc3c(c2)CCN3C(C)=O)cc(OC)c1OC	97
Nc1c(C(=O)c2ccccc2)oc2ccc([N+](=O)[O-])cc12	-110*
Cc1cc(N2CCCC2)c(F)cc1/C=C\[N+](=O)[O-]	-79*
SMILES	aSyn 5UTR act
CC(C)CC(=O)Nc1ccc2oc(-c3ccncc3)nc2c1	-74*
FC(F)(F)c1cnc(-c2cnc(-c3ccncc3)nc2)c(Cl)c1	-109*
CCOc1ccc(OCc2ccc(C(=O)NC(C)(C)C)o2)cc1	-70*
CCOC(=O)C1CCN(c2nnc(N3CCCC3=O)s2)CC1	-66*
Cc1ccc2oc(-c3cccc(NC(=O)c4ccccn4)c3)nc2c1	-96*
CC(=O)NC12CC3CC(C1)CC(C(=O)OCC(=O)c1ccc4c(c1)OCCO4)(C3)C2	-134*
CCC(CC)C(=O)Nc1cccc(C(=O)Nc2ccc3c(c2)OCO3)c1	-121*
O=C(O)c1ccc(/C=N/Nc2cccc(C(F)(F)F)c2)cc1	-137*
Cn1c(-c2ccccc2)cnc1SCc1nc2ccccc2c(=O)[nH]1	-62*
Cc1ccc(NC2=C(Cl)C(=O)c3ccccc3C2=O)cc1	60
Nc1cccc(-c2nc3ccc(C(=O)c4ccccc4)cc3[nH]2)c1	-276*
O=C(CSc1nnc(COc2ccc(Cl)cc2)o1)N1c2ccccc2CCc2ccccc21	60
C=CCNC(=O)Cn1nnc(-c2ccc(-c3ccc(OC)cc3)cc2)n1	-129*
N#Cc1ccccc1OCC(=O)Nc1ccc2c(c1)OCCCO2	-160*
Oc1ccc(Nc2ncnc3c2oc2ccccc23)cc1	-116*
CCCCN1C=CC(=C2C(=O)c3ccccc3C2=O)C=C1	98
CCc1ccc(-c2csc(NC(=O)C3=NN(c4ccccc4)C(=O)CC3)n2)cc1	-97*
Nc1c(C(=O)NC2CCCC2)sc2nc(-c3cccs3)ccc12	-74*
Cc1ccc(S(=O)(=O)Nc2nc3ccccc3nc2NCc2ccco2)cc1	-180*
COC(=O)Nc1nc2c(s1)CCCC2	-87*
Cc1cccc(N/N=C/c2ccccc2O)c1	-182*
O=c1c(C=NCCN2CCNCC2)c(-c2ccccc2)[nH]n1-c1ccc([N+](=O)[O-])cc1	-94*
CCOCC(=O)Nc1ccc2c(c1)OCCO2	-66*
Cn1c(O)c(N=NC(=O)c2ccco2)c2ccccc21	-80*
O=C(CN1CCOCC1)Nc1nc2ccc([N+](=O)[O-])cc2s1	-62*
SMILES	aSyn 5UTR act
Cc1occc1C(=O)Nc1ccc(OCc2ccccc2)cc1	-147*
CN(C)c1ccc(C(=O)c2ccc(N(C)C)c(N)c2)cc1N	-74*
O=[N+]([O-])c1cnc(Nc2ccc(Cl)cn2)c([N+](=O)[O-])c1	-129*
O=C(c1ccccc1)[C@H]1[C@H](c2ccccc2)[C@@]2(N=C(c3ccccc3)OC2=O)C2c3ccccc3C=NN21 (stereo partly specified)	-110*
COc1ccc(OC)c(Nc2nc(-c3sc(NC(=O)CC(C)C)nc3C)cs2)c1	58
CCOc1ccc(NC2=C(Cl)C(=O)N(Cc3ccccc3)C2=O)cc1	-119*
CC(C)(C)C(=O)Nc1ccc(-c2csnn2)cc1	-74*
COc1ccc(C(=O)N/N=C/C(=O)c2ccccc2)cc1	-133*
Cc1ccc(-c2nnc(CSc3nnc(C)s3)o2)cc1	-79*
CCN(CC)C(=O)CSc1nc2ccc(NC(=O)CSc3nccn3C)cc2s1	-65*
O=C(/C=C/c1ccccc1Cl)NCc1ccco1	-120*
CCN1/C(=C/C(C)=C/c2sc3ccccc3[n+]2CC)Sc2ccccc21	100
O=C(Nc1ccn(Cc2ccccc2)n1)c1ccc2c(c1)OCO2	-171*
CCS(=O)(=O)Nc1cccc(-c2nc3cccnc3s2)c1	-62*
Cc1nc2sc(-c3ccccc3)nn2c(=O)c1Br	-78*
Cc1cc(N2CCN(C)CC2)nc2ccc(NC(=O)c3ccc(Br)o3)cc12	-103*
Cc1c(C(=O)NC(=S)NCC(C)C)oc2ccccc12	-191*
Cc1cc(OCc2cc(C(=O)N3CCCCCC3)no2)cc(C)c1Cl	-132*
O=c1c2ccccc2sc2ccc(C#CC3(O)CCCCC3)cc12	104
CC(=O)c1cccc(NC(=O)c2csc3c2CCCCC3)c1	-67*
O=C(Nc1ccccc1OC(F)F)c1cc2c(s1)CCC2	-161*
COc1ccc(-c2nnc(N(C)C(=O)C3CCCO3)s2)cc1 (stereo unspecified)	-87*
O=C(NCc1cccs1)c1cc(-c2cccc(Cl)c2)on1	-77*
N=C1N(/N=C/c2ccccc2)C(=Nc2ccccc2)C(=S)N1c1ccccc1	-186*
COc1cc(/C=C/c2ccc3cccc(O)c3n2)cc(Br)c1OC	-81*
SMILES	aSyn 5UTR act
CN(N=Nc1ccc([N+](=O)[O-])cc1)c1ccccc1	-112*
COC(=O)c1c(C)[nH]c(O)c1C=Nc1ccc(C(C)C)cc1	-71*
CCOC(=O)N1CCN(C(=O)CSCC(=O)Nc2nc(-c3ccc(Cl)s3)cs2)CC1	-85*
COc1ccc(-c2csc(Nc3ccccc3)[n+]2Cc2ccccc2)cc1	-95*
c1ccc(CCNc2nc(-c3ccccn3)cs2)cc1	-158*
COc1ccccc1-c1cc(C(F)(F)F)nc(S(=O)(=O)CCCC(=O)Nc2cc(C)on2)n1	-65*
CC(=O)c1sc2nc(-c3cccs3)ccc2c1N	-272*
O=C(/C=C/c1ccc(O)cc1)c1ccccc1	-118*
Cc1ccc(NC(=O)Nc2cccc([N+](=O)[O-])c2)nc1	-113*
Cc1ccc(O)c(NC(=O)c2ccco2)c1	-66*
COCCCNC(=S)N/N=C/c1ccc(N(C)C)cc1Cl	-107*
COc1ccc(C(=O)N/C(N)=N/c2nc3ccccc3o2)cc1	-216*
CCc1ccc(/C=C2\SC(=S)N(CCC(=O)NC3=NCCS3)C2=O)cc1	89
CCOC(=O)CC(NC(=O)c1cc2cccc(OC)c2oc1=O)c1ccc(OC)cc1 (stereo unspecified)	-70*
Cc1cc(C(=O)CSc2nncn2C)c(C)n1-c1ccccc1	-67*
CCOC(=O)C/C(=N\Nc1ncnc2ccccc12)c1ccccc1	-139*
Cc1ccc(C(C)C)c(OCc2ccc(C(=O)N/N=C/c3ccc(O)cc3O)cc2)c1	96
COc1ccc2c(/C=N/Nc3ccc(C(=O)O)cc3)c[nH]c2c1	-135*
CCN(CC)S(=O)(=O)c1ccc(N2CCOCC2)c(NC(=O)c2cc(-c3ccccn3)nc3ccccc23)c1	88
